Results: PubChem BioAssay (NCI)
About 83,000 compounds went through this panel and 20% of them were active in at least one assay; those are over-represented in the sample as a whole.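 Results are percent growth after 48 hours of single-concentration exposure. 100 means growth as in untreated cells, lower positive values show inhibition; negative values down to -100 show cell death.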 A number with no mark means an inactive call. Active and inactive are the calls of the source. How the source made its calls: active means growth percent below 10; inactive means the rest.

Columns and labels:
Assay in all cases: NCI-60 one-dose screen, 48 h (100 = growth as untreated, 0 = no growth, -100 = all killed)
Settings in all cases: 10 µM unless noted
[1] = tested on: T-47D breast
[2] = tested on: MDA-MB-435 melanoma
[3] = tested on: SW-620 colon
[4] = tested on: MCF7 breast
[5] = tested on: HCT-116 colon
[6] = tested on: HCC-2998 colon
[7] = tested on: KM12 colon

For `COc1ccc2[nH]c(-c3ccccc3)c(/C=C(\C#N)S(=O)(=O)c3ccccc3)c2c1`, the growth [1] was 38.1%, the growth [2] was 2.24% (active) and the growth [3] was 35.6%. The growth [4] was 26.2%, the growth [5] was 31.4% and the growth [6] was 68.4%.

In the case of `Cc1nc2ccccc2n1-c1ncnc2c1CC(C)c1ccccc1N2C` (stereo not drawn), the growth [1] is reported as 72.1%, the growth [2] is reported as 8.87% (active) and the growth [3] is reported as 68%. The growth [4] was 61.8%, the growth [5] was 96.2% and the growth [6] was 90%. It also gave a growth [7] of 73.6%.

`Nc1nc(Cl)cc(=O)n1Cc1ccccc1` gave a growth [1] of 83.4%, a growth [2] of 92.6% and a growth [3] of 105%. For the same compound, the growth [4] was 98.1%, the growth [5] was 95.2% and the growth [6] was 89.4%. For the same compound, the growth [7] was 101%.

For `CC(C)n1cnc2c(Nc3cccc(Cl)c3)nc(N[C@H]3CCCC[C@@H]3N)nc21`, the growth [1] was 64.8%, the growth [2] was 47.5% and the growth [3] was 55.5%. The growth [4] was 40.9%, the growth [5] was 28.1% and the growth [6] was 23.4%. For the same compound, the growth [7] was 13.5%.

In the case of `Cc1ccc(-c2nc(N3CCN(C(=O)Nc4ccc(Cl)c(C(F)(F)F)c4)CC3)c3ccccc3n2)cc1`, the growth [1] is reported as 70.3%, the growth [2] is reported as 79.7% and the growth [3] is reported as 84.8%. It also gave a growth [4] of 62%, a growth [5] of 67.5% and a growth [6] of 85.3%. For the same compound, the growth [7] was 82.9%.

`COc1ccc(C(=O)n2nc(-c3ccccc3)nc2N)cc1OC` gave a growth [1] of 56.4%, a growth [2] of 109% and a growth [3] of 90.3%. For the same compound, the growth [4] was 44.3%, the growth [5] was 98.2% and the growth [6] was 97.9%. For the same compound, the growth [7] was 85.8%.

For `CCCC1CCC(O)(C(C)(O)C(=O)NC2C(=O)N3NCCCC3C(=O)N(O)C(C)C(=O)N3NCCCC3C(=O)N3NCC(O)CC3C(=O)NC(C)C(=O)OC2C(C)C)OC1CC` (stereo not drawn), the growth [1] was -77.8% (active), the growth [2] was -74.6% (active) and the growth [3] was -97.3% (active). The growth [4] was -83% (active), the growth [5] was -57.2% (active) and the growth [6] was -93.6% (active).

With `COc1nc2ccccc2cc1-c1nc2c(cnn2-c2ccc(Br)cc2)c(=O)[nH]1` the growth [1] was 24.2%, the growth [2] was -74.8% (active) and the growth [3] was 19.5%. The growth [4] was 22.1%, the growth [5] was 23.1% and the growth [6] was 51.1%. For the same compound, the growth [7] was 18.3%.

`CC(=O)c1ccc(Nc2nc(C(C)=O)c(C)s2)cc1` gave a growth [1] of 92.4%, a growth [2] of 100% and a growth [3] of 96.2%. The growth [4] was 83.6%, the growth [5] was 104% and the growth [6] was 98.3%. The growth [7] was 98.5%.

With `CC(C)C(=O)Nc1ccc(-c2nc(-c3cccc(OCCN4CCOCC4)c3)c(-c3ccnc(Br)c3)[nH]2)cc1` the growth [1] was 39%, the growth [3] was 50.4% and the growth [4] was 15.9%. For the same compound, the growth [5] was 44.5%, the growth [6] was 66.2% and the growth [7] was 33.7%.

Work on `O=C(Nn1c(NCC(=O)N2c3ccccc3Sc3ccccc32)nnc1-c1ccc(O)cc1)c1ccccc1` yielded a growth [1] of 98.9%, a growth [2] of 102% and a growth [3] of 105%. For the same compound, the growth [4] was 108%, the growth [5] was 91.7% and the growth [6] was 91.9%. For the same compound, the growth [7] was 104%.

Work on `COc1cc(C(=O)N/N=C/c2cc3cc(OCc4ccccc4)ccc3nc2OC)cc(OC)c1OC` yielded a growth [1] of 54.3%, a growth [2] of 88.3% and a growth [3] of 91.6%. The growth [4] was 78.4%, the growth [5] was 85.7% and the growth [6] was 96.7%. It also gave a growth [7] of 96.2%.

For `COc1cc(C2CC(c3ccc(N(C)C)cc3)=NN2C(C)=O)cc(OC)c1OC` (stereo not drawn), the growth [1] was 31.7%, the growth [2] was -65.6% (active) and the growth [3] was 10.7%. The growth [4] was 11.5%, the growth [5] was 20.6% and the growth [6] was 24.9%. For the same compound, the growth [7] was 10.8%.

In the case of `COc1ccc(S(=O)(=O)n2c3ccccc3n3ncc(-c4nnc(C)o4)c23)cc1`, the growth [1] is reported as 41.8%, the growth [2] is reported as -21.9% (active) and the growth [3] is reported as 27%. It also gave a growth [4] of 18.9%, a growth [5] of 18.4% and a growth [6] of 17.1%. For the same compound, the growth [7] was 29.8%.

`Cc1cccc(NCc2cn(-c3ccc(C(=O)O)cc3)nc2-c2ccc(C(=O)O)cc2)n1` showed a growth [1] of 100%, a growth [2] of 101% and a growth [3] of 99.9%. The growth [4] was 97.4%, the growth [5] was 107% and the growth [6] was 112%. The growth [7] was 102%.

`O=C(Oc1cccc2ccccc12)Oc1cccc2ccccc12` gave a growth [1] of 95.1%, a growth [2] of 115% and a growth [3] of 110%. For the same compound, the growth [4] was 107%, the growth [5] was 107% and the growth [6] was 105%. For the same compound, the growth [7] was 97.3%.

`N[C@@H](Cc1ccccc1)[C@@H](O)C(=O)NCc1ccc(F)cc1` gave a growth [1] of 113%, a growth [2] of 101% and a growth [3] of 103%. It also gave a growth [4] of 94.9%, a growth [5] of 96.1% and a growth [6] of 113%.

For `O=c1c2cccc(F)c2sc2c(NCCCNCCO)nc3ccccc3c12`, the growth [1] was 51.8%, the growth [2] was 6.93% (active) and the growth [3] was -68.1% (active). For the same compound, the growth [4] was 20.2%, the growth [5] was 0.842% (active) and the growth [6] was -51.7% (active). The growth [7] was 9.05% (active).

`CN(C)CCN1CCN(c2ncccc2C2Nc3ccccc3-n3cccc32)CC1` (stereo not drawn) showed a growth [1] of 90.1%, a growth [2] of 101% and a growth [4] of 101%. For the same compound, the growth [5] was 105%, the growth [6] was 114% and the growth [7] was 105%.

`COc1cc(C(=O)c2cc(C)c3[nH]c4ccc(O)cc4c3c2C)cc(OC)c1OC` was tested, and the growth [1] was 38.5%, the growth [2] was -6.06% (active) and the growth [3] was 31.2%. The growth [4] was 11%, the growth [5] was -5.93% (active) and the growth [6] was 20.6%. For the same compound, the growth [7] was 4.49% (active).

`NCCOc1ncccc1/C=C1\C2C=CC=CC2C2C=CC(F)=CC12` (stereo not drawn) gave a growth [1] of 33.1%, a growth [2] of 63.4% and a growth [3] of 13.3%. For the same compound, the growth [4] was 11.8%, the growth [5] was 22.2% and the growth [6] was 4.37% (active). The growth [7] was 29%.

`Oc1ccc(Cl)cc1Cc1cc(Cl)cc(Cl)c1O` showed a growth [1] of 40.7%, a growth [2] of 15.4% and a growth [3] of 28%. The growth [4] was 60.1%, the growth [5] was 37.1% and the growth [6] was 70.6%. It also gave a growth [7] of 37.6%.

In the case of `Cc1ccc(-c2nc(N3CCN(C(=O)c4ccc(OC(F)(F)F)cc4)CC3)c3ccccc3n2)cc1`, the growth [1] is reported as 61.7%, the growth [2] is reported as 92.5% and the growth [3] is reported as 97%. It also gave a growth [4] of 92.9%, a growth [5] of 85.3% and a growth [6] of 97.1%. For the same compound, the growth [7] was 93%.

`O=c1c2cc(F)ccc2sc2c(NCCCNCCO)nc3ccc(F)cc3c12` was tested, and the growth [1] was 70.2%, the growth [2] was -28.4% (active) and the growth [3] was -39.7% (active). For the same compound, the growth [4] was 47.9%, the growth [5] was -72.8% (active) and the growth [6] was 1.69% (active).

For `COc1cccc2c(=O)c3c(sc12)c(NCCCN)nc1ccccc13`, the growth [1] was 82.6%, the growth [2] was 33.9% and the growth [4] was 24.9%. The growth [5] was -73.9% (active), the growth [6] was -57.3% (active) and the growth [7] was 13%.
